# Laboratory results taken from publication PMC4336329 (PLoS ONE, 2015).
# Hit rate of the full screen: of about 310,000 compounds, about 14,000 (4.5%) showed an effect of 50% or more. Effects have a minus sign here. The sample as a whole holds a higher share of strong results than the screen did.
# Biological target: human ether-à-go-go-related gene (hERG) potassium channel (human, UniProt Q12809)
# Assay: primary screen, population patch clamp on CHO cells stably expressing hERG; higher = less effect of the substance
# 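Note: peak tail current of the secondary pulse compared with the same well before compound.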
# human ether-à-go-go-related gene (hERG) potassium channel, sequence (Q12809 whole entry, looked up): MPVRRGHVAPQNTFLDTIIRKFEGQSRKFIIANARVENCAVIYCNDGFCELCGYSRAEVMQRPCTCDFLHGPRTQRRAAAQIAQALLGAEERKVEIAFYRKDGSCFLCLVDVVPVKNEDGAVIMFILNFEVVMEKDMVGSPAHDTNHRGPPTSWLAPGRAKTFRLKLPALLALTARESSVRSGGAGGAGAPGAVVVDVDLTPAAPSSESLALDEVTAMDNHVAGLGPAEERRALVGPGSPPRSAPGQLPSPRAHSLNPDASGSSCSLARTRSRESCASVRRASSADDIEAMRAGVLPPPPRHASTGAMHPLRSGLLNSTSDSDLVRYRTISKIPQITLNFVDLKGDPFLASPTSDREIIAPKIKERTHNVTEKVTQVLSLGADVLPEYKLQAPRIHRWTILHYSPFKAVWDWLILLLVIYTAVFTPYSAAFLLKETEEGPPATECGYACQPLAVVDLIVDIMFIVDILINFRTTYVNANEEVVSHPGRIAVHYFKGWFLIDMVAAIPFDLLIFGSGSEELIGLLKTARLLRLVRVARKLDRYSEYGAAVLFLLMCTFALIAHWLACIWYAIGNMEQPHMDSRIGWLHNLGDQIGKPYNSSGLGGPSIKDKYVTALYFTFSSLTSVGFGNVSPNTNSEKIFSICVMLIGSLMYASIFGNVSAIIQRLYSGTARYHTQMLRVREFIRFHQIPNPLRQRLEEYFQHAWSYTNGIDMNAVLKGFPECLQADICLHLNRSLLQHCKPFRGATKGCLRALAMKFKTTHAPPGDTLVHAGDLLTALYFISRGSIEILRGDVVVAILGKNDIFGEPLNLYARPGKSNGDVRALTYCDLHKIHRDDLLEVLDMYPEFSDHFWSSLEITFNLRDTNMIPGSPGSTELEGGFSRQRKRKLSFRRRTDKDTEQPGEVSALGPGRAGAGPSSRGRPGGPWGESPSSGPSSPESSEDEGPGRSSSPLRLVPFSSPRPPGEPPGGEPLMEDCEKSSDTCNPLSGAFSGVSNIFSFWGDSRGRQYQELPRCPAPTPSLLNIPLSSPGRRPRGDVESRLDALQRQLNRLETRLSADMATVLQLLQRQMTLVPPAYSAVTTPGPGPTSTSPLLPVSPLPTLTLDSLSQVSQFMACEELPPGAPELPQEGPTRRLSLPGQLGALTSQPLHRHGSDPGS
row,SMILES,"hERG current change (%, negative = inhibition) at 10uM"
1,O=C(c1ccc(C(F)(F)F)cc1)C1CCCN(Cc2cccn2-c2ncccn2)C1 (stereo not shown),-80.3%
2,COc1ccc(O)c2c(=O)c3c(OC)cc4c(c3oc12)C1C=COC1O4 (stereo not shown),4.03%
3,CCOP(=O)(OCC)C(O)c1ccc(OC)c(OC)c1 (stereo not shown),15.6%
4,CN(CC(=O)Nc1ccccc1Cl)C(=O)COC(=O)c1nc(Cl)ccc1Cl,-20%
5,CCCCOC(=O)c1cc(=O)[nH]c2ccc(C)cc12,5.6%
6,Cc1nc(C(=O)NNC(=O)c2ccc(Cl)cc2)c(C(F)(F)F)o1,7.36%
7,CCOc1cc(/C=C2\SC(=S)N(NS(=O)(=O)c3ccccc3)C2=O)ccc1O,8.33%
8,O=C(COC(=O)C1(c2ccccc2F)CCCC1)Nc1ncc(C(F)(F)F)cc1Cl,-10.1%
9,O=C(Nc1ccc(F)cc1F)N1CCCN(c2ccc([N+](=O)[O-])cn2)CC1,-50.2%
10,O=C(CN1CCCCC1)NCC(=O)Nc1ccc(Br)cc1C(=O)c1ccccc1,-79.1%
11,O=C(CCS(=O)(=O)c1ccc(Br)cc1)N1CCN(c2ccc(Cl)cc2)CC1,-9.11%
12,O=C(c1ccncc1)c1ccc(N2CCN(C3CC(=O)N(Cc4ccccc4)C3=O)CC2)cc1 (stereo not shown),-76.2%
13,c1ccc(COCCN2CCN(CCOCc3ccccc3)CC2)cc1,-39.5%
14,Cc1cc(S(=O)(=O)N2CCCC2)ccc1OCC(=O)NCc1ccccc1,-11.8%
15,Cc1cc2cc(CN(Cc3ccc4c(c3)OCO4)C(=O)c3ccco3)c(=O)[nH]c2cc1C,-25%
16,O=C(NCc1ccccc1F)C1CCN(S(=O)(=O)c2ccccc2)CC1,-12.1%
17,COC(=O)[C@]1(C)N[C@H](c2ccc(-c3ccc(F)cc3)cc2)[C@@H]2C(=O)N(C)C(=O)[C@@H]21.O=C(O)C(F)(F)F,-1.3%
18,COc1ccc(N2CCN(CCCNC(=O)Cn3c(=O)c4cccn4c4cccnc43)CC2)cc1,-57.2%
19,COCCCNC(=O)c1cc(Sc2nnc(C)s2)nc2ccccc12,2.3%
20,CC(=NCCCn1ccnc1)c1c(O)n(-c2ccccc2)c(=O)[nH]c1=O,5.91%
21,Cc1ccc(NS(=O)(=O)c2c(C)nc3sccn3c2=O)c(C)c1,-15.2%

row,SMILES,"hERG current change (%, negative = inhibition) at 10uM"
1,N#Cc1ccc(OCC(=O)N2CCN(S(=O)(=O)c3ccc(Cl)s3)CC2)cc1,-69.5%
2,CC(=O)Nc1cc(C(=O)NCc2ccco2)ccc1Sc1ccc(F)cc1,-40.8%
3,Cc1ccccc1C1NC(=S)NC2=C1C(=O)CC(C)(C)C2 (stereo not shown),18.5%
4,COc1ccccc1N1CCN(CC(=O)c2ccc(F)cc2)CC1.Cl,15.7%
5,CCOc1cccc2cc(C(=O)N3CCc4ccccc43)c(=O)oc12,-2.43%
6,OCCN1CCN(c2ncnc3c2c(-c2ccccc2)cn3-c2ccc(F)cc2)CC1,-74.3%
7,CSc1ccc(S(=O)(=O)NCC(=O)OCC(=O)N2CCCCC2C)cc1[N+](=O)[O-] (stereo not shown),4.74%
8,CSc1nnc(C(C)(C)C)c(=O)n1/N=C/c1ccc(Cl)cc1,0.0206%
9,N#C/C(=C/c1ccc(Sc2nc3ccccc3[nH]2)o1)c1cccc(Br)c1,21.3%
10,COc1ccc(NC(=O)COC(=O)CNS(=O)(=O)c2ccc(F)c(F)c2F)cc1OC,21.3%
11,Cc1cc(NC(=O)C2CC=CCC2C(=O)O)no1 (stereo not shown),-1.9%
12,Cc1cc(C)c2cc(C(=O)N3CCC(N4CCCCC4)CC3)[nH]c2c1,-69.2%
13,CC(=O)Nc1ccc(S(=O)(=O)NCCC(=O)OCc2ccccc2F)cc1,-8.68%
14,N#CC(C#N)=Cc1ccc(N2CCCC2)cc1,4.17%
15,Cc1ccccc1N1C(=O)C(Oc2ccc(Cl)cc2)C1CNC(C)(C)C (stereo not shown),-39.5%
16,Cc1nc(N2CCN(S(=O)(=O)c3ccc(Br)cc3)CC2)c2c(C)c(C)sc2n1,-10.7%
17,CCOc1ccccc1C(=O)NC1CCN(Cc2ccccc2)CC1,-46.6%
18,C=CCn1c(SCC(=O)N2CCCC2=O)nc2sc(CC)cc2c1=O,-70.9%
19,CC1CCN(C(=O)C(NS(=O)(=O)c2cccc3nsnc23)c2ccccc2)CC1 (stereo not shown),-69.5%
20,O=C(O)CC1c2ccccc2CCN1S(=O)(=O)c1ccccc1 (stereo not shown),-1.51%
21,CCC(=O)c1ccc(OCC(=O)N2CCN(c3ccccn3)CC2)cc1,-31.5%

row,SMILES,"hERG current change (%, negative = inhibition) at 10uM"
1,CN(C(=O)/C=C/c1ccc2c(c1)OCO2)c1ccccc1,-4.59%
2,COc1ccc(C(=O)c2c3ccc(OC)cc3[n+]([O-])n2CCCC(N)=O)cc1,-34.9%
3,CCOc1ccc(CN(C)C(C)C(=O)NCc2ccccc2)cc1 (stereo not shown),-54.8%
4,O=C(NCc1ccco1)c1cc(-c2cccnc2)nc2ccccc12,-52.6%
5,O=C(COc1ccc(/C=N/NC(=O)C(=O)N2CCCCC2)cc1)Nc1ccccc1Cl,15.9%
6,c1ccc(CSc2nnc(-c3ccco3)n2Cc2ccco2)cc1,-34.6%
7,O=C(Oc1nsnc1N1CCOCC1)N1CCOCC1,15.3%
8,Cc1cc(C)c(S(=O)(=O)N2CCN(C(=O)C3COc4ccccc4O3)CC2)c(C)c1 (stereo not shown),-17%
9,CC1=C(C(=O)NCCN2CCN(C)CC2)C2(CCC(C)CC2)OC1=O (stereo not shown),6.17%
10,Cc1ccc(NC(=S)N(Cc2ccccc2)C(C)C)cc1,12%
11,COc1ccc(OC)c(-n2c(=S)[nH]c3cc(C(=O)N4CCC(C(N)=O)CC4)ccc3c2=O)c1,-2.14%
12,CN1CCN(c2ccc(Cl)cc2NC(=O)CCN2C(=O)c3ccccc3C2=O)CC1,-7.06%
13,Cc1ccc(C(CC(=O)NCCCN(C)C)c2ccc(OC(C)C)cc2)cc1 (stereo not shown),-42.9%
14,CCOC(=O)c1sc(NC(=O)COc2ccc3c(c2)OCO3)nc1C,7.47%
15,COc1ccc(C[C@H]2CN3C(=NC[C@H]3Cc3ccccc3)N2CCNC(=O)c2ccc(C)c(Br)c2)cc1,-69%
16,Cc1nc2ccccc2c(=O)n1-c1ccc(F)cc1,-12.1%
17,O=C(COc1ccc(-c2ccccc2)cc1)N/N=C/c1cccnc1,7.95%
18,O=C1N[C@@H](Cc2cn(S(=O)(=O)c3ccccc3)c3ccccc23)C(=O)N[C@H]1Cc1ccccc1,14.9%
19,Cc1ccc(S(=O)(=O)N(C)c2ccccc2C(=O)Nc2c(F)cccc2F)cc1,3.31%
